Results from PubChem BioAssay (EPA / NIEHS).
“And” between values parts separate entries of the source, which are not always exact repeats. Identical values can stand only once. Some compounds were tested as several samples or in several runs, with calls that do not always agree. The source made the active and inactive calls. How the source made its calls: active means hit-call score of the fitted dose curve at least 0.9, where 1 is the maximum; inactive means score below 0.9.

How the values were obtained:
[1] = ATG_NFI_CIS: Attagene CIS-FACTORIAL HepG2 Assay for human Nuclear Factor I (NFI) (AID 2282989); conditions: HepG2 cis-regulatory reporter, NFI response element transcription; actives raise or lower the signal
Summary of the method: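 Transient MRTU transfection of HepG2 → 24 h chemical dosing → total RNA, oligo(dT) RT → PCR, 6-FAM primer extension, HpaI cut → capillary electrophoresis. Endpoint fitted bidirectionally relative to DMSO.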

[2] = target: Myc proto-oncogene protein (Homo sapiens) (UniProt P01106); assay: ATG_Myc_CIS: Attagene CIS-FACTORIAL HepG2 Assay for human Myelocytomatosis (Myc) Proto-Oncogene Transcription Factor (AID 2282990); conditions: HepG2, Attagene cis-reporter transcription factor activity; actives raise or lower the signal
Chain of Myc proto-oncogene protein (Homo sapiens) (P01106 whole entry, looked up): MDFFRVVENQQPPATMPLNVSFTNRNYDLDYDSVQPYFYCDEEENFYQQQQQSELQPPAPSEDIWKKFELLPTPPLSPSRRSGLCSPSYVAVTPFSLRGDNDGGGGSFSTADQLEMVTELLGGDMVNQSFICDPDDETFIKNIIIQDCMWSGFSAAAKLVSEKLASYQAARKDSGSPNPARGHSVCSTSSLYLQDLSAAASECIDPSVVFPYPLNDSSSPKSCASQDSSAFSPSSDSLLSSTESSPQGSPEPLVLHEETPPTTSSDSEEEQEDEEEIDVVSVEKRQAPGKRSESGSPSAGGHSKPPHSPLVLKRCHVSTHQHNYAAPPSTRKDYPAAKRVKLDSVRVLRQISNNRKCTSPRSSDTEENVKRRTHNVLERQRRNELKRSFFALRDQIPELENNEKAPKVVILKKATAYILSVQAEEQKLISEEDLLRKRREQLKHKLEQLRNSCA
Summary of the method: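 Cells of the HepG2 human liver line bear multiple cis-driven reporter transcription units. Reporter mRNA after 24 h exposure is reverse-transcribed, amplified, labelled and resolved by capillary electrophoresis, with gain- or loss-of-signal fitting relative to DMSO.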

[3] = ATG_NF_kB_CIS: Attagene CIS-FACTORIAL HepG2 Assay for human Nuclear Factor Kappa B (NF-kB) (AID 2282991); conditions: HepG2 Attagene cis-factorial NF-kB reporter mRNA; actives raise or lower the signal
Summary of the method: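 Multiplexed cis-reporter assay in transiently transfected HepG2. 24 h treatment; RNA isolated, RT-PCR, labelled fragments resolved by CE. DMSO baseline.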

[4] = ATG_NRF2_ARE_CIS: Attagene CIS-FACTORIAL HepG2 Assay for human Nuclear Factor Erythroid 2 Related Factor 2 (NFR2) response to Antioxidant Response Elements (ARE) (AID 2282992); conditions: HepG2 Attagene ARE/NRF2 reporter, transcription factor activity; actives raise or lower the signal;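 on AC50: reporter mRNA level measured by RT-PCR and capillary electrophoresis fluorescence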
Summary of the method: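 Fluorescence intensity of reporter-specific cDNA fragments, separated by capillary electrophoresis, reflects mRNA induction in transfected HepG2 cells at 24 h. Activity is fitted bidirectionally, DMSO serving as baseline.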

[5] = ATG_Oct_MLP_CIS: Attagene CIS-FACTORIAL HepG2 Assay for human Octamer-Binding Transcription Factor (Oct) (AID 2282993); conditions: HepG2 Attagene cis-factorial Oct reporter, mRNA; actives raise or lower the signal
Summary of the method: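 Transient MRTU transfection of HepG2 → 24 h compound treatment → RNA isolation, reverse transcription, PCR → 6-FAM primer extension, HpaI digest → capillary electrophoresis. Activity fitted both directions against DMSO.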

[6] = target: Nuclear respiratory factor 1 (Homo sapiens) (UniProt Q16656); assay: ATG_NRF1_CIS: Attagene CIS-FACTORIAL HepG2 Assay for human Nuclear Respiratory Factor 1 (NRF1) Orphan Gene (AID 2282987); conditions: HepG2 NRF1 cis-element reporter, Attagene multiplex; actives raise or lower the signal
Chain of Nuclear respiratory factor 1 (Homo sapiens) (Q16656 whole entry, looked up): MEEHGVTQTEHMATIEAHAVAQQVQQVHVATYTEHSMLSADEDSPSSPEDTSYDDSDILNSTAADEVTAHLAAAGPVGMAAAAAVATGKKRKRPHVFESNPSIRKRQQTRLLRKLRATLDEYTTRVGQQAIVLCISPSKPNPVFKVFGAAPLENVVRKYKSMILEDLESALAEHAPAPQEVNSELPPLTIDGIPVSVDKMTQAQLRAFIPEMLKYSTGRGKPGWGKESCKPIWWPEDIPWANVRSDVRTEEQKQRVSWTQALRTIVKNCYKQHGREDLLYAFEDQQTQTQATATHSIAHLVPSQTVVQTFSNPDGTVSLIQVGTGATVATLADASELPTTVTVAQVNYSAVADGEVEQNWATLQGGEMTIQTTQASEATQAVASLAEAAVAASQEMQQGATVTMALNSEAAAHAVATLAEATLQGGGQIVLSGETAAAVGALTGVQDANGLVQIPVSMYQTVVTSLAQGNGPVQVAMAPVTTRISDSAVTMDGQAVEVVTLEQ
Summary of the method: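 Human hepatoma HepG2 cells carrying transfected promoter-regulated reporter units were incubated with test chemicals for 24 h. Reporter transcripts were measured by RT-PCR plus capillary electrophoresis, and endpoints derived by bidirectional fitting with DMSO as baseline.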

[7] = target: Cellular tumor antigen p53 (Homo sapiens) (UniProt P04637); assay: ATG_p53_CIS: Attagene CIS-FACTORIAL HepG2 Assay for human p53 Transcription Factor (AID 2282994); conditions: HepG2 p53 cis-element reporter, Attagene mRNA; actives raise or lower the signal
Chain of Cellular tumor antigen p53 (Homo sapiens) (P04637 whole entry, looked up): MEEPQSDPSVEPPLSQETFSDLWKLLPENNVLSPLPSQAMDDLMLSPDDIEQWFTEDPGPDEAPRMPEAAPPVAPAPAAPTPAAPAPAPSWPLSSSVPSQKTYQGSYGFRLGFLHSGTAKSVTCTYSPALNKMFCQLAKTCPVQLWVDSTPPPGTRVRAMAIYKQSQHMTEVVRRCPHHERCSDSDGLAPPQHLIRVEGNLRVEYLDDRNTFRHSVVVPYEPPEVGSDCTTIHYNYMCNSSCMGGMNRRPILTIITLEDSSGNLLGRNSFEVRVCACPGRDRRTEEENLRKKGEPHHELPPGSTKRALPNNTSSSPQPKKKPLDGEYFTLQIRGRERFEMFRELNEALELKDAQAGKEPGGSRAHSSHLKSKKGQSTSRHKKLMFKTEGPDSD
Summary of the method: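 Transiently transfected HepG2 (multiple cis reporter transcription units); exposure 24 h; reporter RNA via RT-PCR, 6-FAM extension, 2 h HpaI digest at 37 C, CE detection; DMSO baseline.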

[8] = BSK_3C_TissueFactor: BioMAP Diversity Plus: 3C Assay for Tissue Factor Biomarker Activity (AID 2282997); conditions: BioMAP 3C HUVEC, tissue factor biomarker readout; actives raise or lower the signal
Summary of the method: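 HUVEC, 3C system, 24 h post-dose; Tissue Factor by ELISA; bidirectional fit vs DMSO baseline.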

[9] = BSK_3C_uPAR: BioMAP Diversity Plus: 3C Assay for Urokinase-type plasminogen activator receptor (uPAR) Biomarker Activity (AID 2282998); conditions: BioMAP 3C HUVEC, uPAR biomarker ELISA; actives raise or lower the signal
Summary of the method: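 ELISA readout of uPAR on human vascular endothelium (umbilical vein primary cells), taken 24 h after chemical dosing. Increases and decreases are both fitted relative to DMSO vehicle.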

[10] = BSK_3C_VCAM1: BioMAP Diversity Plus: 3C Assay for Vascular cell adhesion molecule 1 (VCAM1) Biomarker Activity (AID 2282999); conditions: BioMAP 3C HUVEC, VCAM1 ELISA, cytokine-stimulated; actives raise or lower the signal
Summary of the method: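 Activity fitted in both directions relative to DMSO, with ELISA measurement of the surface marker on primary HUVEC (3C) at 24 h post-treatment; parallel SRB staining (0.1% SRB, TCA-fixed, 560 nm) flagged overt cytotoxicity.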

For `CCCCCCC(O)CCOC(C)=O` (stereo not given), which outcome [1] is on record?
Its outcome is “inactive”.

And the outcome [2]?
The outcome was “inactive”.

What about the outcome [3] of the same compound?
Its outcome is “inactive”.

And the outcome [4]?
The outcome was “inactive”.

What about the outcome [5] of the same compound?
The outcome was “inactive”.

What does the source list for `O=C1CCCCCCCCCCCC(=O)OCCO1`?
outcome [6]: inactive; outcome [2]: inactive; outcome [4]: inactive; outcome [5]: inactive

What does the source list for `c1ccc(Cc2ccccc2)cc1`?
outcome [1]: inactive; outcome [2]: inactive; outcome [3]: inactive; outcome [4]: inactive; outcome [5]: inactive; outcome [7]: inactive

Which outcome [6] does the source give for `CCC(C)C1CCCCC1=O` (stereo not given) here?
Its outcome is “inactive”.

And the outcome [2]?
The outcome was “inactive”.

And the outcome [3]?
The outcome was “inactive”.

What about the outcome [4] of the same compound?
Its outcome is “inactive”.

And the outcome [7]?
The outcome was “inactive”.

Which outcome [6] does the source give for `CC(=N[Si](C)(C)C)O[Si](C)(C)C` here?
Its outcome is “inactive”.

What about the outcome [2] of the same compound?
Its outcome is “inactive”.

And the outcome [3]?
Its outcome is “inactive”.

What about the outcome [4] of the same compound?
The outcome was “inactive”.

What about the outcome [5] of the same compound?
The outcome was “inactive”.

And the outcome [7]?
The outcome was “inactive”.

Which outcome [1] does the source give for `OC[C@@H](O)[C@H](O)[C@@H](O)[C@@H](O)CO` here?
The outcome was “inactive”.

And the outcome [2]?
The outcome was “inactive”.

And the outcome [3]?
Its outcome is “inactive”.

What about the outcome [4] of the same compound?
Its outcome is “inactive”.

And the outcome [5]?
The outcome was “inactive”.

What about the outcome [7] of the same compound?
Its outcome is “inactive”.

For `CC(C)=CC(=O)O`, which outcome [6] is on record?
Its outcome is “inactive”.

What about the outcome [2] of the same compound?
Its outcome is “inactive”.

And the outcome [3]?
The outcome was “inactive”.

And the outcome [4]?
Its outcome is “inactive”.

And the outcome [7]?
Its outcome is “inactive”.

Which outcome [6] does the source give for `CC(C)(C)c1ccc(S)cc1` here?
The outcome was “inactive”.

What about the outcome [2] of the same compound?
The outcome was “inactive”.

And the AC50 [4]?
Its AC50 is 16.1 µM (active).

What about the outcome [5] of the same compound?
The outcome was “inactive”.

And the outcome [7]?
Its outcome is “inactive”.

Which results are given for `c1ccc2c(c1)-c1ccc3ccc4cccc5cc-2c1c3c45`?
outcome [6]: inactive; outcome [2]: inactive; outcome [3]: inactive; AC50 [4]: 0.205 µM (active); outcome [5]: inactive; AC50 [8]: 35.2 nM (active); AC50 [9]: 667 nM (active); outcome [10]: inactive

For `C=CCOCC(O)CO` (stereo not given), which outcome [6] is on record?
The outcome was “inactive”.

What about the AC50 [2] of the same compound?
The AC50 was 137 µM (active).

What about the outcome [4] of the same compound?
Its outcome is “inactive”.

What about the outcome [5] of the same compound?
The outcome was “inactive”.

And the outcome [7]?
The outcome was “inactive”.

Which outcome [6] does the source give for `CC1=CC(C)C(C=O)C(C)C1` (stereo not given) (tested in a mixture with another compound) here?
The outcome was “inactive”.

And the outcome [2]?
Its outcome is “inactive”.

What about the outcome [3] of the same compound?
Its outcome is “inactive”.

And the outcome [4]?
Its outcome is “inactive”.

What about the outcome [5] of the same compound?
The outcome was “inactive”.

And the outcome [7]?
Its outcome is “inactive”.

And the outcome [8]?
Its outcome is “inactive”.

What about the outcome [9] of the same compound?
The outcome was “inactive”.

And the outcome [10]?
The outcome was “inactive”.

What does the source list for `NC(N)=S`?
outcome [6]: inactive; outcome [2]: inactive; outcome [4]: inactive; outcome [5]: inactive; outcome [7]: inactive

Which results are given for `Nc1ccn([C@H]2CC[C@@H](CO)O2)c(=O)n1`?
outcome [6]: inactive; outcome [2]: inactive; outcome [3]: inactive; outcome [4]: inactive; outcome [5]: inactive; outcome [7]: inactive

What does the source list for `CC/C(=C(\c1ccccc1)c1ccc(OCCN(C)C)cc1)c1ccccc1`?
outcome [1]: inactive; outcome [2]: inactive; outcome [3]: inactive; AC50 [4]: 3.05 µM (active) [middle of 4 runs]; outcome [4]: inactive; outcome [5]: inactive; outcome [7]: inactive; AC50 [8]: 11.2 µM (active) and 11.1 µM (active); AC50 [9]: 5.43 µM (active) and 5.65 µM (active); AC50 [10]: 9.97 µM (active) and 9.7 µM (active)

Which results are given for `CC(C)(C)C1CCC(O)CC1` (stereo not given)?
outcome [1]: inactive; outcome [2]: inactive; outcome [3]: inactive; outcome [4]: inactive; outcome [5]: inactive; outcome [7]: inactive

What does the source list for `CC(C)C(=O)OCC=Cc1ccccc1`?
outcome [6]: inactive; outcome [2]: inactive; outcome [3]: inactive; AC50 [4]: 59.3 µM (active); outcome [5]: inactive; outcome [7]: inactive

Which results are given for `CC(=O)CCC=C(C)CCC=C(C)C`?
outcome [6]: inactive; outcome [2]: inactive; outcome [3]: inactive; outcome [7]: inactive; outcome [8]: inactive; outcome [9]: inactive; AC50 [10]: 30.9 µM (active)

What does the source list for `FC(F)(F)c1ccc(Cl)c(Cl)c1`?
outcome [1]: inactive; outcome [2]: inactive; outcome [3]: inactive; outcome [4]: inactive; outcome [5]: inactive; outcome [7]: inactive

Which results are given for `CC(C)(O)C(=O)c1ccc(OCCO)cc1`?
outcome [1]: inactive; outcome [2]: inactive; outcome [3]: inactive; outcome [4]: inactive; outcome [5]: inactive; outcome [7]: inactive

Which outcome [1] does the source give for `CC(O)CN` (stereo not given) here?
The outcome was “inactive”.

What about the outcome [2] of the same compound?
The outcome was “inactive”.

What about the outcome [3] of the same compound?
The outcome was “inactive”.

What about the outcome [4] of the same compound?
The outcome was “inactive”.

What about the outcome [5] of the same compound?
The outcome was “inactive”.

With `Cc1cccc(O)c1` as the compound, how does the outcome [6] read?
Its outcome is “inactive”.

And the outcome [2]?
The outcome was “inactive”.

What about the outcome [3] of the same compound?
Its outcome is “inactive”.

What about the outcome [4] of the same compound?
The outcome was “inactive”.

And the outcome [5]?
Its outcome is “inactive”.

And the outcome [7]?
The outcome was “inactive”.

Which outcome [6] does the source give for `CC(=O)C1C(=O)C=C(C)OC1=O` (stereo not given) here?
The outcome was “inactive”.

And the outcome [2]?
Its outcome is “inactive”.

And the outcome [4]?
Its outcome is “inactive”.

What about the outcome [5] of the same compound?
Its outcome is “inactive”.

What about the outcome [7] of the same compound?
The outcome was “inactive”.

For `Cc1ccncc1`, which outcome [6] is on record?
The outcome was “inactive”.

What about the outcome [2] of the same compound?
Its outcome is “inactive”.

And the outcome [5]?
Its outcome is “inactive”.

What about the outcome [7] of the same compound?
The outcome was “inactive”.

With `CCCC1CCC(=O)CC1` as the compound, how does the outcome [1] read?
The outcome was “inactive”.

What about the outcome [2] of the same compound?
The outcome was “inactive”.

With `c1coc(CNc2ncnc3nc[nH]c23)c1` as the compound, how does the outcome [6] read?
Its outcome is “inactive”.

What about the outcome [2] of the same compound?
Its outcome is “inactive”.

And the AC50 [4]?
The AC50 was 33.8 µM (active).

And the outcome [5]?
The outcome was “inactive”.

What about the outcome [7] of the same compound?
The outcome was “inactive”.

For `Cc1ccc(C(C)(C)O)cc1`, which outcome [1] is on record?
Its outcome is “inactive”.

And the outcome [2]?
Its outcome is “inactive”.

What about the outcome [3] of the same compound?
Its outcome is “inactive”.

And the outcome [4]?
The outcome was “inactive”.

What about the outcome [5] of the same compound?
The outcome was “inactive”.

And the outcome [7]?
Its outcome is “inactive”.

Which outcome [1] does the source give for `CC1=CC[C@@H]2C[C@H]1C2(C)C` here?
The outcome was “inactive”.

What about the outcome [2] of the same compound?
Its outcome is “inactive”.

And the outcome [3]?
Its outcome is “inactive”.

What about the outcome [4] of the same compound?
Its outcome is “inactive”.

What about the outcome [5] of the same compound?
The outcome was “inactive”.

Which results are given for `CCCc1ccc(N)cc1`?
outcome [6]: inactive; outcome [2]: inactive; outcome [3]: inactive; outcome [4]: inactive; outcome [5]: inactive; outcome [7]: inactive

With `COC(=O)C(C)Oc1ccc(Oc2ncc(C(F)(F)F)cc2Cl)cc1` (stereo not given) as the compound, how does the AC50 [6] read?
The AC50 was 137 µM (active).

And the outcome [2]?
Its outcome is “inactive”.

And the outcome [4]?
The outcome was “inactive”.

And the outcome [5]?
The outcome was “inactive”.

And the outcome [7]?
The outcome was “inactive”.
